Pf growth 48h – P. falciparum growth inhibition at 48 hours (one generation) | P. falciparum luciferase growth in erythrocytes, 48 h | Potency, µM (doses to about 28.7 µM), most hits filed as inhibitors | 310,000 compounds, 5.9% hits | AID 504832
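First compound was added to culture medium, then infected red cells at 0.1% parasitemia and 2% hematocrit (final). After incubation at 37 C under 5% CO2, luciferase detection reagent was dispensed and light output recorded.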
Pf growth 96h – P. falciparum growth inhibition at 96 hours; P. falciparum luciferase reporter growth, 96 h; Potency, µM (highest dose often 28.7 µM), actives largely listed as inhibitors; 320,000 compounds, 6.9% hits; AID 504834
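Compounds incubated with erythrocytes infected by luciferase-expressing P. falciparum (2% hematocrit, 0.05% parasitemia final) for 96 hours, 37 C in 5% CO2. Growth inhibition scored as decreased luciferase luminescence.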
AMA1-RON2 inh – AMA1-RON2 (P. falciparum) interaction inhibition | AID 720542 | 360,000 compounds, 0.2% hits | Potency, µM (series often up to 58.2 µM), usual class: inhibitors | AlphaScreen AMA1-biotinylated RON2 peptide binding; further: nearly all actives have a fitted effect of over 45% in size
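AMA1 (3D7) with his tag at 25 nM final met compounds first, then biotinylated RON2 peptide at 25 nM; detection used donor plus acceptor beads, 10 µg/mL apiece, read by AlphaScreen after 30 min at room temperature.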
SARS PLP yeast – blocks SARS-CoV papain-like protease in a yeast assay | S. cerevisiae expressing SARS-CoV PLpro, growth rescue | Potency, µM (doses to about 32.9 µM), most hits filed as activators | 330,000 compounds, 0.19% hits; calls by dose curve; further: nearly all actives have a fitted effect of over 55% in size
A number is an active result; [ ] = remark or other dose. Rows were chosen to be rich in hits. Some 9.4% of all compounds tested hit in one or more screens of this group. Unless noted, the call rests on the fitted dose curve; in most records, active means well fitted curve in the direction sought with a large enough effect; inconclusive means small, poorly fitted or top-dose-only effect, or another doubt; inactive means no such curve, though single readings can be large; an effect the other way counts as inactive or inconclusive.

For C#CCOCCOCCOCCNc1nc(N2CCN(C(=O)CCCCCCCCCCNC(=O)[C@H](CCCCN)n3cc(C[C@@H](C)CC)nn3)CC2)nc(N2CCN(C(=O)CCCCCCCCCCNC(=O)[C@H](CCCN=C(N)N)n3cc(C[C@@H](C)CC)nn3)CC2)n1 the results were Pf growth 48h 3.3µM, Pf growth 96h 3.3µM, AMA1-RON2 inh inconclusive and SARS PLP yeast inactive.
Screening CCCCC/C=C\C[C@H](O)/C=C/c1cccc(C[C@H](O)CCCCO)n1 returned Pf growth 48h 13µM, Pf growth 96h inconclusive, AMA1-RON2 inh inactive and SARS PLP yeast inactive.
`CCCn1c(SC(C)C(=O)O)nc2ccccc21` (configuration not stated) gave Pf growth 96h inactive, AMA1-RON2 inh inactive and SARS PLP yeast inactive[6.58 µM].
`CC(=O)N1CCc2cc(S(=O)(=O)NC(Cc3ccccc3)C(=O)O)ccc21` (configuration not stated) gave Pf growth 48h inactive, Pf growth 96h 17µM, AMA1-RON2 inh inactive and SARS PLP yeast inactive.
Cc1c(Cl)cccc1NC(=O)CNC(=O)c1cn(-c2ccccc2)nc1-c1cccnc1 was read as Pf growth 48h inconclusive, Pf growth 96h inconclusive, AMA1-RON2 inh inactive and SARS PLP yeast inactive.
COc1ccc2c(c1)SCC(=O)N2C was read as Pf growth 48h inactive, Pf growth 96h inactive, AMA1-RON2 inh inactive and SARS PLP yeast inactive.
`CC(=O)c1cccc(NC(=S)N2CCN(S(=O)(=O)c3ccccc3)CC2)c1` gave Pf growth 48h inconclusive, Pf growth 96h 4.1µM, AMA1-RON2 inh inconclusive and SARS PLP yeast inconclusive.
For CCC(Sc1ccc2nnc(CCNS(=O)(=O)c3ccc(OC)cc3)n2n1)C(=O)OC (configuration not stated) the results were Pf growth 48h inactive, Pf growth 96h 7.38µM, AMA1-RON2 inh inactive and SARS PLP yeast inactive.
Screening Cc1noc(NC(=O)c2cccc(C(F)(F)F)c2)c1Cl returned Pf growth 48h inactive, Pf growth 96h inactive, AMA1-RON2 inh inactive and SARS PLP yeast inactive.
`O=C(CCN1C(=O)/C(=C/c2ccccc2)SC1=S)N[C@@H](CO)Cc1ccccc1` gave Pf growth 48h inactive, Pf growth 96h 13.1µM, AMA1-RON2 inh inactive and SARS PLP yeast inactive.
For CCOC(=O)N1CCN(S(=O)(=O)c2ccc(F)c(C(=O)Nc3cc(C)cc(C)c3)c2)CC1 the results were Pf growth 48h 8.28µM, Pf growth 96h inconclusive, AMA1-RON2 inh inactive and SARS PLP yeast inactive.
N/C(=N\OC(=O)CCC1CCCC1)c1ccc(Cl)cc1 was read as Pf growth 48h inactive, Pf growth 96h inconclusive, AMA1-RON2 inh inactive and SARS PLP yeast inactive.
Screening CSc1ncccc1C(=O)N1CCCC(C(=O)c2cc(F)ccc2F)C1 (configuration not stated) returned Pf growth 48h inactive, Pf growth 96h 9.3µM, AMA1-RON2 inh inactive and SARS PLP yeast inactive.
Cc1ccc(NC(=O)c2ccc(F)cc2)nc1 was read as Pf growth 48h inactive, Pf growth 96h 5.2µM, AMA1-RON2 inh inactive and SARS PLP yeast inactive.
Screening COc1ccccc1-c1nc2c3ccccc3nc(=S)n2[nH]1 returned Pf growth 48h 4.65µM, Pf growth 96h 1.47µM, AMA1-RON2 inh inactive and SARS PLP yeast inactive.
For CCOC(=O)C(=Cc1ccc(F)cc1)C(=O)OCC the results were Pf growth 48h inactive, Pf growth 96h inactive and SARS PLP yeast inactive.
For CCn1c(=NC(=O)c2ccc(N3C(=O)CCC3=O)cc2)sc2c(OC)ccc(OC)c21 the results were Pf growth 96h inconclusive, AMA1-RON2 inh inactive and SARS PLP yeast inactive.
Screening CC(C)(C)c1cc(OC(=O)C2CCCC2)ccc1O returned Pf growth 48h inactive, Pf growth 96h 5.22µM, AMA1-RON2 inh inactive and SARS PLP yeast inactive.
O=C(c1ccc(OC2CCN(Cc3ccc(C(F)(F)F)cc3)CC2)cc1)N1CCCCC1 was read as Pf growth 48h inconclusive, Pf growth 96h inconclusive, AMA1-RON2 inh inactive and SARS PLP yeast inactive.
O=C1CCN(C2CCN(Cc3nc(Cc4ccccc4F)no3)CC2)CCN1 was read as Pf growth 48h inactive, Pf growth 96h inactive, AMA1-RON2 inh inactive and SARS PLP yeast inactive.
For CCCCOc1ccccc1Cn1c(=O)oc2ccccc21 the results were Pf growth 48h inactive, Pf growth 96h inactive, AMA1-RON2 inh inactive and SARS PLP yeast inactive.
Screening COc1ccccc1C(C)Nc1ccc(S(=O)(=O)N2CCN(C)CC2)cc1[N+](=O)[O-] (configuration not stated) returned Pf growth 48h 11.7µM, Pf growth 96h 16.5µM, AMA1-RON2 inh inconclusive and SARS PLP yeast inactive.
`CCn1c(NCc2cc(Cl)ccc2O)nc2ccccc21` gave Pf growth 48h 7.4µM, Pf growth 96h 5.2µM, AMA1-RON2 inh inactive and SARS PLP yeast inactive.
COc1ccc2c(c1)CCCC21SC(NC(C)=O)=NN1C(C)=O (configuration not stated) was read as Pf growth 48h inactive, Pf growth 96h inactive, AMA1-RON2 inh inactive and SARS PLP yeast inactive.
C[C@H](CO)N1C[C@H](C)[C@H](CN(C)C(=O)Nc2ccc(C(C)(C)C)cc2)OCc2cnnn2CCCC1=O was read as AMA1-RON2 inh inactive.
CCCc1cc(=O)[nH]c(SCCN2C(=O)c3ccccc3C2=O)n1 was read as Pf growth 48h inactive, Pf growth 96h inactive, AMA1-RON2 inh inactive and SARS PLP yeast inactive.
`CCC(C)NCCCOc1ccc(Cl)cc1C(C)(C)C` (configuration not stated) gave Pf growth 48h inactive, Pf growth 96h inactive, AMA1-RON2 inh inconclusive and SARS PLP yeast inactive.
For Oc1ccc(-c2cc(-c3ccc(O)cc3)nc(-c3ccccc3)n2)cc1 the results were Pf growth 48h inactive[0.00184 µM], Pf growth 96h 5.9µM, AMA1-RON2 inh inactive and SARS PLP yeast inactive.
`N#Cc1c(N)oc(-c2cccs2)c1-c1cccs1` gave Pf growth 48h 9.28µM, Pf growth 96h 13.1µM, AMA1-RON2 inh inactive and SARS PLP yeast inactive.
`CCCn1c(N2CCN(CC(=O)c3c(C)n(C)c4ccccc34)CC2)nc2c1c(=O)[nH]c(=O)n2C` gave Pf growth 48h 0.0828µM, Pf growth 96h inactive, AMA1-RON2 inh inactive and SARS PLP yeast inactive.
Screening Cc1cccc(N(C)S(=O)(=O)c2ccc(-c3cc(C)no3)s2)c1 returned Pf growth 48h inactive, Pf growth 96h inactive, AMA1-RON2 inh inactive and SARS PLP yeast inactive.
Screening Cc1ccc(C(=O)NCCC2=CCCCC2)cc1S(=O)(=O)N1CCOCC1 returned Pf growth 48h 12µM, Pf growth 96h inconclusive, AMA1-RON2 inh inactive and SARS PLP yeast inactive.
Screening CCCOc1nc2c(c(=O)n(C)c(=O)n2C)n1CC returned Pf growth 48h inactive, Pf growth 96h 2.1µM and SARS PLP yeast inactive.
O=C(N/N=C(\CC(=O)c1cccs1)C(F)(F)F)c1ccncc1 was read as Pf growth 48h 0.23µM, Pf growth 96h inconclusive, AMA1-RON2 inh inactive and SARS PLP yeast inactive.
Screening CC(=O)OCC1OC(n2c(S)c(C#N)c(-c3ccccc3)c(C#N)c2=O)C(OC(C)=O)C(OC(C)=O)C1OC(C)=O (configuration not stated) returned AMA1-RON2 inh inactive.
`Cc1ccc(C(=O)N2CCCC(C(=O)c3ccc(Cl)cc3C)C2)cn1` (configuration not stated) gave Pf growth 48h inactive, Pf growth 96h inconclusive, AMA1-RON2 inh inactive and SARS PLP yeast inactive.
For Cc1cc(NCCC(C)C)n2nc(C)c(-c3ccccc3)c2n1 the results were Pf growth 48h 9.3µM, AMA1-RON2 inh inactive and SARS PLP yeast inactive.
